Out of some 2,300 compounds screened, about 790 (34%) were called active. No rule for the calls is given here. This is one part of the list. Measured potencies and affinities stand elsewhere.
Experiment: THP-1 cell cytotoxicity, dose response, cytotoxicity control for non-replicating M. tuberculosis project (AID 489025)
Conditions: THP-1 cell viability; series mostly up to 40 µM

| Compound | outcome |
| --- | --- |
| Cc1nnc(N/N=C/c2ccc(-c3ccccc3F)o2)n1N | inactive |
| CN1C(c2ccccc2)CC(=NO)CC1c1ccccc1 (centres undefined) | inactive |
| O=C(COC(=O)Cc1ccc(Br)cc1)Nc1ccc(N2CCOCC2)cc1 | inactive |
| CC(CN1CCOCC1)OC(=O)c1ccc2c(c1)OCCO2 (centres undefined) | inactive |
| Cc1[nH]n2c(=O)c3c(nc2c1-c1ccccc1)CCCC3 | inactive |
| N/C(=N\OC(=O)CC1CCCCC1)c1ccncc1 | inactive |
| CCOC(=O)CN(C#N)c1nc(N(C)C)nc(N(C)C)n1 | inactive |
| O=C(COc1ccc(F)cc1)Nc1ccc2c(c1)OCCO2 | inactive |
| O=C(N/N=C/c1coc2ccccc2c1=O)c1ccc(Cl)cc1 | inactive |
| CCOc1ccc(/C=N/OCC(=O)Nc2ccc3c(c2)OCO3)cc1 | inactive |
| O=C(N/N=C/c1ccc[nH]1)c1ccc2c(c1)OCO2 | inactive |
| O=C(NCCc1c[nH]c2ccccc12)c1cc2ccccc2oc1=O | inactive |
| Cc1nnc(SCCC(=O)Nc2ccc(Cl)cc2)o1 | inactive |
| O=C(Nc1ncc2c(n1)-c1ccccc1OC2)c1ccc(F)cc1 | inactive |
| O=C(Cc1ccccc1)Nc1ccc(C(=O)NCC2COc3ccccc3O2)cc1 (centres undefined) | inactive |
| O=C(COC(=O)CCc1c[nH]c2ccccc12)NCc1ccc(Cl)cc1 | inactive |
| O=C(COC(=O)CCc1c[nH]c2ccccc12)NCc1ccc2c(c1)OCO2 | inactive |

| Compound | outcome |
| --- | --- |
| N#Cc1ccc(COC(=O)CCc2c[nH]c3ccccc23)cc1 | inactive |
| COc1ccc(OC(=O)CCc2c[nH]c3ccccc23)cc1 | inactive |
| Cc1cc(C)c2sc(NC(=O)C3=COCCO3)nc2c1 | inactive |
| O=c1cc(-c2ccncc2)oc2c1ccc1ccccc12 | inactive |
| Cc1ccc(N/N=C2\CS(=O)(=O)N(C)c3ccsc32)cc1 | inactive |
| CCCCOC(=O)C1CCCC(C(=O)OCCCC)N1 (centres undefined) | inactive |
| CCN1CCC(=NNC(=O)c2ccco2)CC1 | inactive |
| CCOC(=O)c1ccc(N=CC2=C(O)CC(C)(C)CC2=O)cc1 | inactive |
| CCCn1nnnc1NC(=O)COc1ccc(Br)cc1 | inactive |
| CCCn1nnnc1NC(=O)c1cc(Cl)ccc1Cl | inactive |
| CCOC(=O)C(C)Oc1cc(Cl)c(C=O)cc1OC (centres undefined) | inactive |
| CSc1ccc(N=Nc2c(C)[nH]n(C)c2=O)cc1 | inactive |
| Cc1ccc(N=Nc2c(C)[nH]n(C(N)=S)c2=O)cc1 | inactive |
| CCc1cc2c(=O)n(C(C)C(=O)OC3CCCCC3)cnc2s1 (centres undefined) | inactive |
| CC1CCCN(CCCOc2ccc([N+](=O)[O-])cc2)C1 (centres undefined) | inactive |
| COc1ccccc1OCCNC(=O)c1cc([N+](=O)[O-])cc([N+](=O)[O-])c1 | inactive |
| CC(C)(C)C(=O)COc1ccccc1[N+](=O)[O-] | inactive |

— PubChem BioAssay AID489025 (Southern Research Specialized Biocontainment Screening …, 2010)
